ABHD5 PLIN5 PPI = ABHD5-PLIN5 interaction inhibitors, primary screen, cell lysate, split luciferase complementation, luminescence | hit rate 0.78% among 360,000 | inhibition, % at 4 µM | Perilipin-5 (Homo sapiens) + 1-acylglycerol-3-phosphate O-acyltransferase ABHD5 (Homo … | AID 602281, 2012 | Split G. princeps luciferase complementation, 4 h;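 active means inhibition above the mean inhibition across every tested compound plus 3 SD, cut at about 22% in these data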;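 further: 0% = DMSO only wells and the 100% control is not disclosed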
PRMT1 FP inh = PRMT1 methyltransferase inhibitors, primary screen, biochemical, fluorescence polarization; Protein arginine N-methyltransferase 1 (Homo sapiens), Q99873; hit rate 1.3% among 370,000; recombinant PRMT1, activity-based probe fluorescence polarization; inhibition, % at 2.79 µM;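 active means inhibition above about 21% made by adding two undisclosed values, limit read from the data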
TLR4-MyD88 BLA = inhibitors of TLR4-MyD88 association in cells, primary screen, cell-based, HeLa CL3-4, BLA complementation, FRET ratio; HeLa CL3-4 TLR4/MyD88 BLA complementation; inhibition, % at 8.4 µM; hit rate 0.18% among 200,000; in the data active means inhibition above about 25%;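 further: 0% = vehicle and 100% = reference inhibitor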
NOD2 RIPK2 PPI = NOD2-RIPK2 binding disruptors in cells, primary screen, fluorescence, CHO cells, BLA complementation | Receptor-interacting serine/threonine-protein kinase 2 (Homo sapiens), O43353 | CCF4 ratio | inhibition, % at 4.98 µM | hit rate 0.38% among 360,000; in the data active means inhibition above about 21%;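 further: 0% = vehicle only and 100% = reference blocker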
TLR9-MyD88 inh = inhibitors of TLR9-MyD88 association in cells, primary screen, cell-based, CHO, BLA complementation, fluorescence; Toll-like receptor 9 (Homo sapiens) + Myeloid differentiation primary response protein …; CCF4 FRET ratio; inhibition, % at 4.98 µM; hit rate 0.21% among 340,000; AID 504734, 2011;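 active means inhibition above the mean over all tested compounds plus 3 SD, cut at about 21% in these data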;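 further: 0% = DMSO only wells and 100% = clavulanate BLA inhibitor control wells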
Target sequence (Q99836 whole entry, looked up): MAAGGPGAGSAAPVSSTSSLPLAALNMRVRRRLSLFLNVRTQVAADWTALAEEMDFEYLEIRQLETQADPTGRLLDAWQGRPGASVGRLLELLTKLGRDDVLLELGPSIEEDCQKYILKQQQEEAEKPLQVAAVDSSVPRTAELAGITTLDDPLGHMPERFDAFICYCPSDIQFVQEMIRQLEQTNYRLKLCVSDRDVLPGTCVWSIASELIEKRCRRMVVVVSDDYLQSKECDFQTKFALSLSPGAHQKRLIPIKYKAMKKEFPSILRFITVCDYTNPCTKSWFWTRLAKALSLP
Target sequence (Q9NR96 whole entry, looked up): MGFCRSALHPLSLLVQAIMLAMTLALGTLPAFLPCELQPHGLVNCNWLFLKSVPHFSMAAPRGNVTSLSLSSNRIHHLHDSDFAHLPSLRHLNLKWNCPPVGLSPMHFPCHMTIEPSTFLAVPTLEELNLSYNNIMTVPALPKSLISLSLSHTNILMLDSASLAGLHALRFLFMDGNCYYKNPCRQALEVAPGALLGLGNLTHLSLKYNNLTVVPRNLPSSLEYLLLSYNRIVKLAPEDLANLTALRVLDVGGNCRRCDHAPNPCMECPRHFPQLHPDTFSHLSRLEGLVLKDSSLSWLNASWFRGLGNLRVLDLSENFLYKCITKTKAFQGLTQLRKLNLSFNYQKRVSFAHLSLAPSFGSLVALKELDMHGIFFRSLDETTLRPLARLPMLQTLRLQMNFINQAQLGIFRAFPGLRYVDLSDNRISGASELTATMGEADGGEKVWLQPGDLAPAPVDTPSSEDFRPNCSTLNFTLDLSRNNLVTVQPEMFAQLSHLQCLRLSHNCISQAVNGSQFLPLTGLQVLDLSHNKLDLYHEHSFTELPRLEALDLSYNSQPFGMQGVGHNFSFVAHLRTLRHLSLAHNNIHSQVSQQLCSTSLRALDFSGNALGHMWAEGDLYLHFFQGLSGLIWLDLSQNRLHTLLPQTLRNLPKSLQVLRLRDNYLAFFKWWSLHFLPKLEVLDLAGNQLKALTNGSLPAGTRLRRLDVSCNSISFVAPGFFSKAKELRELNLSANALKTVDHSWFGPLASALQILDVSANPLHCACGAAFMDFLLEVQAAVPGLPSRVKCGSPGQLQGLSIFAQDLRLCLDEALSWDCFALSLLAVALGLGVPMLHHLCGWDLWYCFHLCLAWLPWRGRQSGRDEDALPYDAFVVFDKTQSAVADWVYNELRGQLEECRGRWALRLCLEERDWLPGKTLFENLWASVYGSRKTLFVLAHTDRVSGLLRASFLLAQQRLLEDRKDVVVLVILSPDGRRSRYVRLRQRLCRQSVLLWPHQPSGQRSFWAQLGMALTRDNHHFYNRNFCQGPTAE
rCAG RNA binder = binders of r(CAG) RNA repeats, primary screen, biochemical, fluorescence | r(CAG) RNA repeat, TO-PRO-1 dye displacement fluorescence | hit rate 1.3% among 370,000 | inhibition, % at 3 µM;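 active means inhibition above the plate cutoff, the mean of all test compounds on that plate plus 3 SD, cut at about 35% in these data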;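 further: 0% = DMSO alone and 100% = 100 µM mitoxantrone as full dye displacement; higher means more dye released from RNA so lower well fluorescence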
NOD2-RIPK2 conf = NOD2-RIPK2 binding disruptors, retest, confirmation, fluorescence, CHO cells, BLA complementation, triplicate | shares compounds with NOD2 RIPK2 PPI | CCF4 FRET | inhibition, % at 4.98 µM | hit rate 70% among 1,200;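 active means mean inhibition across replicates above a set limit taken from the earlier primary screen, cut at about 21% in these data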;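 further: 0% = DMSO-only wells and the high end = clavulanate BLA-blocked wells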
NOD2 BLA counter = hits BLA reporter in NOD2-RIPK2 inhibitor counterscreen. hit rate 57% among 1,200. inhibition, % at 4.98 µM. shares compounds with NOD2 RIPK2 PPI. CHO BLA reporter, CCF4 FRET ratio;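 active means mean inhibition above the low-control mean inhibition plus three low-control SD, cut at about 11% in these data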;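 further: 0% = DMSO only wells and 100% = clavulanate high control wells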
* marks the source's active call; other numbers are inactive results; . = no result given. This is a sample that favours compounds with a hit; in the whole collection about 3.3% have one here.

SMILES	ABHD5 PLIN5 PPI	PRMT1 FP inh	TLR4-MyD88 BLA	NOD2 RIPK2 PPI	TLR9-MyD88 inh	rCAG RNA binder	NOD2-RIPK2 conf	NOD2 BLA counter
CCc1c(O)nc(SCC(=O)Nc2c(C)cccc2C)n(-c2ccc(F)cc2)c1=O	-2	14	.	5	-8	-1	.	.
COc1cc(NC(=O)Cn2cnc3c(NCc4ccccc4)ncnc32)cc(OC)c1OC	-4	8	.	-2	-10	1	.	.
CN1CCN(Cc2c(O)c(Cl)cc3c(-c4ccccc4)cc(=O)oc23)CC1	0	-5	5	21*	5	0	21*	24*
CC(=O)c1sc(N/N=C/c2cccc(O)c2)nc1C	-7	-3	-11	3	-97	5	.	.
CC(=O)ON=C1C=CC(=C(C#N)c2ccccc2)C=C1	-8	24*	.	26*	.	3	35*	8
N#CC1=C(N)Oc2cc(N)ccc2C1c1ccccc1Cl (centres undefined)	-3	4	.	28*	-4	6	-2	-1
CCOC(=O)C1(C)CCN1C(=O)/C=C/c1ccccc1 (centres undefined)	-4	-3	.	21*	.	1	2	-1
CC(C)C(C(=O)NCc1ccccc1)N1CCN(CCN2CCOCC2)CC1 (centres undefined)	.	-4	.	.	.	1	.	.
Cc1cc(Cl)ccc1NNC(=O)c1cccs1	-3	3	.	-8	0	-1	.	.
CC(C)(C)OC(=O)n1cccc1/C=C1\c2ccccc2C(=O)N1c1ccccc1	8	.	.	41*	-2	.	6	5
O=C1Nc2ccccc2C1(O)Cc1ccccn1 (centres undefined)	3	0	.	24*	4	-2	0	-3
CC(=O)Nc1sc2c(c1C#N)CCC(C)C2 (centres undefined)	-5	0	3	3	-3	2	.	.
CN(C)CCCN(C(=O)CCc1ccccc1)c1nc2ccc(F)cc2s1	12	-1	4	2	-3	-4	.	.
CC(C)(C)c1ccc(C(=O)NC2CCS(=O)(=O)C2)cc1 (centres undefined)	4	-1	.	-9	-6	-2	.	.
C[C@@H]1CN([C@H](C)CO)C(=O)c2cc(Br)cnc2O[C@H]1CN(C)C	-8	0	.	-1	-3	2	.	.
Oc1ccc(CNc2ccccc2F)c2cccnc12	-3	5	-7	7	6	2	.	.
CC(C(=O)Nc1ccc(Cl)cc1Cl)N1C(=O)NC2(CCCCCCC2)C1=O (centres undefined)	0	1	.	10	-5	2	.	.
C/C(=N\NC(=S)NC1CCCCC1)c1cccc(Br)c1	-1	-1	2	32*	-4	4	-2	-3
O=C(CCNS(=O)(=O)c1c(Cl)cccc1Cl)OCC(=O)c1ccccc1	-4	-3	-4	67*	0	1	7	-3
O=C(Nc1ccc(F)cc1)c1nn(-c2ccccc2)c(=O)cc1Cl	19	0	6	36*	7	1	40*	5
COc1ccc([N+](=O)[O-])cc1NC(=O)/C=C/C(=O)O	5	2	-25	4	-7	-1	.	.
O=C(NN=C1CCCC1)c1cc(Br)ccc1O	-2	-1	.	-10	3	9	.	.
Fc1ccc(-[n+]2nc(Nc3ccccc3)sc2-c2c(Cl)cccc2Cl)cc1	-2	4	.	53*	18	1	42*	16*
O=C(C[n+]1ccc(C(=O)c2ccccc2)cc1)Nc1cccc([N+](=O)[O-])c1	5	-2	.	-1	.	23	.	.
CCOC(=O)c1ccc(NC(=O)CSc2nc(C)cc(=O)[nH]2)cc1	-6	.	-10	4	-1	.	.	.
SMILES	ABHD5 PLIN5 PPI	PRMT1 FP inh	TLR4-MyD88 BLA	NOD2 RIPK2 PPI	TLR9-MyD88 inh	rCAG RNA binder	NOD2-RIPK2 conf	NOD2 BLA counter
CC(=O)Nc1ccc(-c2ccnc3c2CC(C)(C(=O)Nc2ccc(Cl)cc2)O3)cc1 (centres undefined)	-5	1	.	21*	.	2	10	0
O=C1c2ccccc2S(=O)N1c1cccc(F)c1 (centres undefined)	3	17	.	-2	3	2	.	.
C=C1CC2(OC1=O)c1ccccc1CCc1ccccc12	60*	12	.	84*	16	3	90*	25*
COc1ccc2ccccc2c1-c1sc(Nc2ccccc2)n[n+]1-c1ccc(F)cc1	5	1	.	32*	8	16	20	3
COc1ccc(C(=O)N/N=C/c2sc3ccccc3c2O)cc1	-10	.	-1	22*	10	.	10	10
O=C(Cc1ccccc1)Nc1ccc(S(=O)(=O)N2CCOCC2)cc1	-18	5	.	-4	-11	3	.	.
CC1(c2ccc3ccccc3c2)NC(=O)N(CC(=O)N2CCCC(C(F)(F)F)C2)C1=O (centres undefined)	-3	-3	.	28*	8	-2	0	-2
CCN(CC)c1ccc(C=C(c2nnnn2-c2ccccc2)c2nnnn2-c2ccccc2)cc1	2	-3	2	27*	3	-1	30*	30*
COC(=O)Nc1ccc(SCC(=O)c2cccc([N+](=O)[O-])c2)cc1	-15	69*	.	22*	0	8	9	-5
CCCOc1ccc(NC(=O)C2CC(=O)N/C(=N/N=C(C)/C=C/c3ccc(N(C)C)cc3)S2)cc1 (centres undefined)	-2	0	13	22*	10	18	19	26*
CCCCC(=O)N(C)c1c(C)nc2ccc(C(=O)N(C)CCN(C)C)cn12	3	-2	.	-4	.	0	.	.
COc1cc(C(=O)NCc2nnc(SCC(=O)Nc3nccs3)o2)cc(OC)c1OC	-1	1	4	6	4	1	.	.
O=C(/C=C/c1ccco1)NCc1ccco1	7	0	.	0	.	3	.	.
Cc1cc2[nH]c3c4ccccc4nc(C)c3c2cc1C	7	-1	.	21*	-1	25	26*	-7

Screening data from PubChem.
